# The full ranking holds about 25,000 sequences; the median of “ln(normalized median fluorescence intensity)” is about 9.3, and the highest 2% start at about 10. The sample as a whole holds a higher share of the highest values than the screen did.
# System: PF3D7_0420300 AP2 domain 1 (GST-tagged)
# Test: gcPBM binding intensity (ln(normalized median fluorescence intensity)); higher = stronger DNA binding
# Summary of the method: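 Alexa488 anti-GST antibody, scanned at 488 nm, detected GST-tagged P. falciparum DNA-binding domains that had been expressed in E. coli and incubated for 1 h on an Agilent 4 × 180k array. The array carried primer-extended double-stranded 36-bp intergenic genomic probes and negative controls. Binding intensity is the highest Masliner-normalised natural-log median intensity across replicate spots of either orientation of each probe.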
row,Sequence,gcPBM binding intensity (ln)
1,AATGCTATCATTAATGCACACATTTAAACTTAATAT [CACACA_site5878],9.36
2,TTATAAAATAAACTTACACACATGAAATATTATATT [CACACA_site1945],9.49
3,ATTCTAATTAGTAAAGTGCAGATAAAATGATGCCCT [GTGCAC_site9578],9.08
4,TATATACGCAAACACACACACACATACACCCACATA [CACACA_site1724],10.2
5,GTAAAAAAATAGCACACACACAAAAACACGCACAAA [CACACA_site6723],10.2
6,TTAGGCAAGGCGGGGGGTACGTTTTTATATAATTAT [XGTACX_site8029],10.6
7,TATATATAGAAACACACACACACATATATATATATA [CACACA_site4116],9.96
8,CAGAAATAGAGATACACACACACATATATTTATGTA [CACACA_site3968],10.2
9,GAAATACCGGAAAGCAAACACACATTTTAAAACCAT [CACACA_site3861],9.68
10,AACATTATAAGACACACACACACATATATAAATATA [CACACA_site6622],10.3
11,ACTATTAACAGTGTAGTGCAAAAAGGTTAATTATTA,9.42
12,GCTCAATTTTTGGGTACACACAAATGTATAAGAATA [CACACA_site7178],9.22
13,TATATATAGAAACACACACACACACCCAAGCGTAGC [CACACA_site63],10.2
14,TATATTGCCCTTCACACACACACATATATATATATA [CACACA_site2492],10.3
15,ATGCTATATTAAAAACGTACAAACTGTTTAGAAAAA [XGTACX_site8943],9.12
16,ATAATTTGTGGACACACACACACACCGACATATATA [CACACA_site8718],10.2
17,CACAAACAAAAACACACACACACACCGACAAAAATG [CACACA_site5362],10
18,TTTCGTAAAATGAAATGTACTCAAAAGTAAATATAA [XGTACX_site214],9.03
19,CAAACAAACAGACACACACACACACCCAAAAATGAT [CACACA_site2430],10.4
20,AAACCGTGGGAGCACACACACACACCGACACATATA [CACACA_site4338],10.1
21,AACTTGTATTTATACACACACACACTAGCTTTTTTT [CACACA_site5132],10.2
22,TATAACATATGACACACACACATACATACACAAAAA [CACACA_site6935],10.2
23,TACAGATACAGATACACACACACACCGAAATAAATA [CACACA_site4865],10.3
24,TACACCCACCAACACACACACACACCCAAAAAAAAA [CACACA_site498],10.1
25,TAAATAAATTTATACACACACACACCGATATATATA [CACACA_site4622],10.1
26,CACAAATATATACATACACACATATATACGCATATA [CACACA_site395],9.72
27,TATAAATATATATACACACACACATTAATACATATA [CACACA_site3488],10.2

# Source: the supplement of paper PMC11417369
